The supplement of paper PMC8975748
Counter-ions that a name gives are not always drawn. ± gives the standard deviation of the averaged measurements.

Assays:
[1] = test system: Saccharomyces cerevisiae BY4741 SeMeCo community; experiment: mean cell size (pixel area) (pixels); higher = larger cells; conditions: 10 µM; 24 h; SM minimal medium
In short: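 Yeast cells were fixed with paraformaldehyde, imaged by automated confocal microscopy and analysed in Harmony to obtain mean cell pixel area per well. They came from a four-plasmid fluorescent Saccharomyces cerevisiae BY4741 community, each plasmid complementing one auxotrophy and carrying a fluorescent marker. Before imaging, 70 µl of culture at OD600 = 0.3 was incubated for 24 h in SM medium in 384-well plates predosed acoustically with drug (final 10 µM). Values are means of 3 replicates. Same SeMeCo high-content imaging drug screen: Selleck FDA-approved drugs at 10 µM, 24 h in SM medium, 384-well plates, 3 replicates.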

[2] = test system: Saccharomyces cerevisiae BY4741 SeMeCo community; experiment: z-score of prototroph abundance vs DMSO median; higher = larger share of this subpopulation than in DMSO controls; conditions: 10 µM; 24 h; SM minimal medium; subpopulation (auxotrophy): Prototroph
In short: (§1)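 Subpopulation abundance was reported as a z-score against the median of vehicle wells. The Saccharomyces cerevisiae BY4741 community, carrying four plasmids that each restored one auxotrophy and encoded a distinct fluorescent protein, was grown 24 h in minimal SM medium in 384-well plates holding library drugs at 10 µM final. Cells were paraformaldehyde-fixed and imaged by automated confocal microscopy, with single-auxotroph fluorescent strains used for thresholds and autofluorescence correction.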

[3] = test system: Saccharomyces cerevisiae BY4741 SeMeCo community; experiment: z-score of subpopulation abundance vs DMSO median, subpopulation auxotrophic for M; higher = larger share of this subpopulation than in DMSO controls; conditions: 10 µM; 24 h; SM minimal medium; subpopulation (auxotrophy): M
In short: as §1

[4] = test system: Saccharomyces cerevisiae BY4741 SeMeCo community; experiment: z-score of subpopulation abundance vs DMSO median, subpopulation auxotrophic for L; higher = larger share of this subpopulation than in DMSO controls; conditions: 10 µM; 24 h; SM minimal medium; subpopulation (auxotrophy): L
In short: as §1

[5] = test system: Saccharomyces cerevisiae BY4741 SeMeCo community; experiment: z-score of subpopulation abundance vs DMSO median, subpopulation auxotrophic for H; higher = larger share of this subpopulation than in DMSO controls; conditions: 10 µM; 24 h; SM minimal medium; subpopulation (auxotrophy): H
In short: as §1

[6] = test system: Saccharomyces cerevisiae BY4741 SeMeCo community; experiment: z-score of subpopulation abundance vs DMSO median, subpopulation auxotrophic for LU; higher = larger share of this subpopulation than in DMSO controls; conditions: 10 µM; 24 h; SM minimal medium; subpopulation (auxotrophy): LU
In short: as §1

[7] = test system: Saccharomyces cerevisiae BY4741 SeMeCo community; experiment: z-score of subpopulation abundance vs DMSO median, subpopulation auxotrophic for LM; higher = larger share of this subpopulation than in DMSO controls; conditions: 10 µM; 24 h; SM minimal medium; subpopulation (auxotrophy): LM
In short: as §1

[8] = test system: Saccharomyces cerevisiae BY4741 SeMeCo community; experiment: z-score of subpopulation abundance vs DMSO median, subpopulation auxotrophic for HM; higher = larger share of this subpopulation than in DMSO controls; conditions: 10 µM; 24 h; SM minimal medium; subpopulation (auxotrophy): HM
In short: as §1

[9] = test system: Saccharomyces cerevisiae BY4741 SeMeCo community; experiment: z-score of subpopulation abundance vs DMSO median, subpopulation auxotrophic for HU; higher = larger share of this subpopulation than in DMSO controls; conditions: 10 µM; 24 h; SM minimal medium; subpopulation (auxotrophy): HU
In short: as §1

[10] = test system: Saccharomyces cerevisiae BY4741 SeMeCo community; experiment: z-score of subpopulation abundance vs DMSO median, subpopulation auxotrophic for UM; higher = larger share of this subpopulation than in DMSO controls; conditions: 10 µM; 24 h; SM minimal medium; subpopulation (auxotrophy): UM
In short: as §1

[11] = test system: Saccharomyces cerevisiae BY4741 SeMeCo community; experiment: z-score of subpopulation abundance vs DMSO median, subpopulation auxotrophic for HL; higher = larger share of this subpopulation than in DMSO controls; conditions: 10 µM; 24 h; SM minimal medium; subpopulation (auxotrophy): HL
In short: as §1

[12] = test system: Saccharomyces cerevisiae BY4741 SeMeCo community; experiment: z-score of subpopulation abundance vs DMSO median, subpopulation auxotrophic for HLU; higher = larger share of this subpopulation than in DMSO controls; conditions: 10 µM; 24 h; SM minimal medium; subpopulation (auxotrophy): HLU
In short: as §1

[13] = test system: Saccharomyces cerevisiae BY4741 SeMeCo community; experiment: z-score of subpopulation abundance vs DMSO median, subpopulation auxotrophic for HLM; higher = larger share of this subpopulation than in DMSO controls; conditions: 10 µM; 24 h; SM minimal medium; subpopulation (auxotrophy): HLM
In short: as §1

[14] = test system: Saccharomyces cerevisiae BY4741 SeMeCo community; experiment: z-score of subpopulation abundance vs DMSO median, subpopulation auxotrophic for HUM; higher = larger share of this subpopulation than in DMSO controls; conditions: 10 µM; 24 h; SM minimal medium; subpopulation (auxotrophy): HUM
In short: as §1

[15] = test system: Saccharomyces cerevisiae BY4741 SeMeCo community; experiment: z-score of subpopulation abundance vs DMSO median, subpopulation auxotrophic for LUM; higher = larger share of this subpopulation than in DMSO controls; conditions: 10 µM; 24 h; SM minimal medium; subpopulation (auxotrophy): LUM
In short: as §1

[16] = test system: Saccharomyces cerevisiae BY4741 SeMeCo community; experiment: z-score of subpopulation abundance vs DMSO median, subpopulation auxotrophic for HLUM; higher = larger share of this subpopulation than in DMSO controls; conditions: 10 µM; 24 h; SM minimal medium; subpopulation (auxotrophy): HLUM
In short: as §1

[17] = test system: Saccharomyces cerevisiae BY4741 SeMeCo community; experiment: z-score of subpopulation abundance vs DMSO median, subpopulation auxotrophic for U; higher = larger share of this subpopulation than in DMSO controls; conditions: 10 µM; 24 h; SM minimal medium; subpopulation (auxotrophy): U
In short: as §1

SMILES | mean cell size [1] | z-score of prototroph abundance [2] | z-score of subpopulation abundance [3] | z-score of subpopulation abundance [4] | z-score of subpopulation abundance [5] | z-score of subpopulation abundance [6] | z-score of subpopulation abundance [7] | z-score of subpopulation abundance [8] | z-score of subpopulation abundance [9] | z-score of subpopulation abundance [10] | z-score of subpopulation abundance [11] | z-score of subpopulation abundance [12] | z-score of subpopulation abundance [13] | z-score of subpopulation abundance [14] | z-score of subpopulation abundance [15] | z-score of subpopulation abundance [16] | z-score of subpopulation abundance [17]
OCCN1CCN(CC/C=C2/c3ccccc3Sc3ccc(C(F)(F)F)cc32)CC1 [Flupenthixol dihydrochloride] | 12.24 ± 0.076 | -0.24 | -0.29 | 1.34 | 0.73 | 0.47 | 0.75 | 0.47 | 0.56 | -0.35 | 0.88 | 0.47 | 0.33 | -0.33 | 0.65 | -0.47 | 
CC1=C(C(=O)OC(C)C)C(c2cccc([N+](=O)[O-])c2)C(C(=O)OC2CN(C(c3ccccc3)c3ccccc3)C2)=C(N)N1 (centres undefined) [Azelnidipine] | 12.5 ± 0.34 | -0.48 | -0.27 | -0.9 | 0.22 | 0.86 | -0.63 | 0.77 | 1.39 | 0.01 | -0.34 | -0.12 | 0.09 | 0.26 | 0.01 | -0.49 | 
COc1ccc2c(c1)c(CC(=O)O)c(C)n2C(=O)c1ccc(Cl)cc1 [Indomethacin] | 12.29 ± 0.12 | 0.27 | -0.33 | 0.48 | -0.68 | -0.17 | 0.16 | -1.04 | -0.04 | 1.08 | -0.38 | -0.33 | -1.07 | 0.09 | 0.47 | -0.35 | 
CCN1CCC[C@H]1CNC(=O)c1cc(S(N)(=O)=O)ccc1OC [Levosulpiride] | 12.5 ± 0.17 | 0.49 | -0.33 | -0.4 | -0.73 | 0.1 | -0.65 | -0.96 | -0.27 | 0.08 | -0.21 | -1.02 | -0.19 | 0.24 | 0.3 | -0.54 | 
CNCC[C@@H](Oc1ccccc1C)c1ccccc1 [Atomoxetine HCl] | 12.4 ± 0.22 | 0.61 | 0.21 | 0.96 | -0.84 | 0 | 0.36 | -0.84 | -0.99 | -0.26 |  | 0.11 | -0.77 | -1.01 |  | 1.1 | 0.03
CO[C@@H]1[C@@H](O[C@@H]2O[C@H](C)[C@@H](O[C@H]3C[C@@](C)(O)[C@@H](O)[C@H](C)O3)[C@H](N(C)C)[C@H]2O)[C@@H](CC=O)C[C@@H](C)[C@@H](O[C@H]2CC[C@H](N(C)C)[C@@H](C)O2)/C=C/C=C/C[C@@H](C)OC(=O)C[C@H]1OC(C)=O [Acetylspiramycin (ASPM)] | 12.3 ± 0.32 | -0.27 | -0.27 | 1.91 | 1 | 0.65 | 1.53 | 0.27 | -0.58 |  | 1.77 | 1.65 | 0.23 | 0.11 |  | 1.07 | -1.32
CC(C)[C@H](N)C(=O)OCCOCn1cnc2c(=O)nc(N)[nH]c21 [Valaciclovir HCl] | 12.3 ± 0.16 | 0.5 | -0.55 | -0.06 | -0.62 | -0.13 | -0.74 | -0.81 | 0.53 | 0.08 | -0.27 | -0.75 | -0.27 | 0.37 |  | -0.14 | 0.12
CCn1cc(C(=O)O)c(=O)c2cc(F)c(N3CCNCC3)nc21 [Enoxacin] | 12.3 ± 0.26 |  | -0.85 | 1.22 | -0.39 | 0.6 | 1.61 | -1.07 | -0.82 | -0.47 |  | 0.23 | -0.64 | -0.01 |  | 0.48 | -0.4
COc1ccnc(C[S+]([O-])c2nc3cc(-n4cccc4)ccc3[nH]2)c1C (centres undefined) [Ilaprazole sodium] | 12.7 ± 0.23 | -0.81 | 1.1 | 1.32 | 5.12 | -0.87 | 1.43 | 1.14 | -0.9 | -1.01 | 6.22 | 2.72 | 3.01 | 0.43 |  | 0.94 | -1.54
Cc1ccc(C(=O)C(C)CN2CCCCC2)cc1 (centres undefined) [Tolperisone HCl] | 12.6 ± 0.14 |  | 0.72 | -0.42 |  | -0.75 | -0.14 | -0.34 |  | -0.03 | -0.34 | -0.71 | -0.48 | -0.56 | -0.71 | -0.57 | -0.15
